Reference: PubChem BioAssay (NCI)
This is part of a sample that, as a whole, favours compounds with a hit. Of some 83,000 tested, about 20% had one in any assay.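 The test compound was applied at a single concentration to cells in 96-well plates for 48 hours, and percent growth was recorded.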 The source made the active and inactive calls. Rule for the calls: active = growth percent below 10; inactive = the rest.

tested on: CAKI-1 renal; test: NCI-60 one-dose screen, 48 h (100 = growth as untreated, 0 = no growth, -100 = all killed); conditions: 10 µM unless noted

| SMILES | growth |
| --- | --- |
| COC(=O)C(Cc1ccccc1)NS(=O)(=O)/N=C1\NC(=O)NC1=C(Cl)Cl (stereo not drawn) | 100% (inactive) |
| [Cl][Ru].c1ccc(-c2cccc(-c3ccccn3)n2)nc1.c1ccc(-c2ccnc3c2ccc2c(-c4ccccc4)ccnc23)cc1 | 80.3% (inactive) |
| NS(=O)(=O)c1ccc(Nc2nc(Nc3ccccc3)nc(-n3nc(-c4ccccc4)cc3-c3ccccc3)n2)cc1 | 21% (inactive) |
| COc1ccccc1/C=C/C=N/NC1=NC2C(S1)N(C)C(=O)N2C (stereo not drawn) | 30.6% (inactive) |
| O=C(c1ccc(O)cc1)C1[C@H](c2ccc(Cl)cc2)[C@@H](c2ccccc2)NC12C(=O)Nc1ccc(Cl)cc12 (stereo partly drawn) | 29.5% (inactive) |
| Nc1cc(-c2c[nH]c3ccccc23)nc2cc(-c3c[nH]c4ccccc34)nn12 | 59.4% (inactive) |
| Cc1nc2cnc(N)c(C#Cc3cncc(C(=O)Nc4ccc(Cl)c(C(F)(F)F)c4)c3)c2nc1C | 18.8% (inactive) |
| CCN1C(=S)N(CC)C2C1N=C(SC)N2/N=C/C=C/c1ccccc1[N+](=O)[O-] (stereo not drawn) | 76.5% (inactive) |
| COc1ccc(/C=N/NC(=O)c2[nH]c3ccc(Br)cc3c2-c2ccccc2)o1 | 26.3% (inactive) |
| NS(=O)(=O)c1cccc(Nc2nc(SCC(=O)c3ccc([N+](=O)[O-])cc3)nc3ccccc23)c1 | 27.6% (inactive) |
| COc1cc(/C=C/C(=O)c2ccccc2)ccc1Oc1nc(NCCO)nc(N2CCOCC2)n1 | 86.2% (inactive) |
| COC1CCN(Cc2ccc3c(NNC(=O)c4cnccn4)nc4cc(F)ccc4n23)C1 (stereo not drawn) | 16.8% (inactive) |
| CS(=O)(=O)Nc1ccc(-c2nn(-c3ccc(S(C)(=O)=O)cc3)cc2/C=C/C(=O)c2ccc(NC(=O)CO[N+](=O)[O-])cc2)cc1 | 97.7% (inactive) |
| O=C(Nc1nc2ccc(O)cc2s1)c1cccc(C(F)(F)F)c1 | 53% (inactive) |
| c1ccc2c(NCCCn3ccnc3)c3oc4ccccc4c3nc2c1 | -8.49% (active) |
| CC(C)NC(=O)c1cc(-c2ccc(NC(=O)Nc3ccc(N4CCOCC4)c(C(F)(F)F)c3)cc2)nc2cccnc12 | 63.7% (inactive) |
| Cn1c(SCC(=O)c2cccs2)nc2ccccc2c1=O | 82.1% (inactive) |
| CS(=O)(=O)c1ccc(-c2nc3ccccn3c2/C=N/Nc2nc(-c3ccc(Br)cc3)cs2)cc1 | 96.9% (inactive) |
| Clc1ccc2c(NCCCn3ccnc3)c3oc4ccccc4c3nc2c1 | 22.1% (inactive) |

| SMILES | growth |
| --- | --- |
| CCN1C(=S)N(CC)C2C1NN=C1SC(c3ccccc3)=CC(=O)N12 (stereo not drawn) | 98.6% (inactive) |
| COc1ccc(-c2csc(N/N=C/c3c(-c4ccc(S(C)(=O)=O)cc4)nc4ccccn34)n2)cc1 | 93.4% (inactive) |
| CSCCC(C(=O)O)N1C(=O)/C(=C/c2ccc(O)c(O)c2)SC1=S (stereo not drawn) | 95.6% (inactive) |
| O=C1Nc2cc(Cl)ccc2/C1=C\c1ccc(OCc2ccc(Br)cc2F)cc1 | -77.1% (active) |
| CN(C)CCCOc1c2ccc(Cl)cc2nc2c1oc1ccc(Cl)cc12 | -12.1% (active) |
| O=C(N/N=C/c1ccc(Br)s1)c1[nH]c2ccc(Br)cc2c1-c1ccccc1 | 22.8% (inactive) |
| CC(=NNc1ncnc2ccccc12)c1ccc(S(C)(=O)=O)cc1 | 89.4% (inactive) |
| O=C(N/N=C/c1ccco1)c1[nH]c2ccc(Br)cc2c1-c1ccccc1 | 30.3% (inactive) |
| COc1ccc(NC2=CC(=O)C(C)=C(C)C2=O)cc1 | 93.5% (inactive) |
| CN1C(=S)N(C)C2C1NN=C1SC(c3ccccc3)=CC(=O)N12 (stereo not drawn) | 90.8% (inactive) |
| CC1=C(C)C(=O)C(Nc2ccccc2)=C(Cl)C1=O | 96.1% (inactive) |
| C#Cc1nc(C2=C(C)/C(=N/OCc3ccccc3)CC2)cs1 | -20.1% (active) |
| COc1cc(/C=C/C(=O)c2ccc(C(F)(F)F)cc2)ccc1Oc1nc(NCCO)nc(N2CCOCC2)n1 | 82.7% (inactive) |
| CN1C(=O)N(c2ccccc2)C2N=C(N/N=C/c3ccccc3)SC21 (stereo not drawn) | 41.9% (inactive) |
| COc1ccc(C(=O)c2cc(C(=O)/C=C/c3c(Cl)cccc3Cl)c3cc(C)ccn23)cc1 | 89.9% (inactive) |
| Cn1cc(-c2cc(N)n3nc(-c4cn(C)c5ccc(F)cc45)cc3n2)c2cc(F)ccc21 | 56.5% (inactive) |
| CC(C)(C)Nc1nc2c(OCCc3ccccc3)cccn2c1-c1cccc(F)c1 | -11.5% (active) |
| C=CCSc1ccc2c(c1)C(N1CCNCC1)=Nc1ccccc1O2 | 58.8% [8.25 µM] (inactive) |
| COc1ccc(-c2nc3ccc(-c4nnc(SCC(=O)Nc5ccc(C(=O)/C=C/c6ccccc6)cc5)o4)cc3[nH]2)cc1OC | 97% (inactive) |
